High-throughput results: PubChem, National Center for Advancing Translational Sciences (NCATS)
Cruzain inh Det = qHTS Assay for Promiscuous and Specific Inhibitors of Cruzain (with detergent) | Cruzipain (Trypanosoma cruzi), P25779 | purified cruzain, Z-FR-AMC fluorescence, 0.01% Triton | Potency, µM, for inactives: max response, negative = inhibition, hits mostly inhibitors | 200,000 tested, 0.43% active | AID 1478, 2009;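 also: plate controls were neutral wells for no effect and buffer without enzyme for full effect; nearly all actives have a fitted effect of over 40% in size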
Target sequence (P25779 123-467 limits assumed): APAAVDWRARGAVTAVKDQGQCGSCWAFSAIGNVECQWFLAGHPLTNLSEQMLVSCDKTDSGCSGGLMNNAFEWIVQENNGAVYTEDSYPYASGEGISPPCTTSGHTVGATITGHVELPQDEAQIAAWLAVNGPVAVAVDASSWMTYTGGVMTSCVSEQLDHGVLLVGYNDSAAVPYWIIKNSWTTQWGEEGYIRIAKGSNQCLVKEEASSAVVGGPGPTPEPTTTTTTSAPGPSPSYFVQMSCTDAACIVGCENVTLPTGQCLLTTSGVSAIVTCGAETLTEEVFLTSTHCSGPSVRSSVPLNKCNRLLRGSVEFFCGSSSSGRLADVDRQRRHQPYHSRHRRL
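Sodium acetate buffer (100 mM, pH 5.5) containing 5 mM DTT and 0.01% Triton X-100 hosted 1.5 nM cruzain and test compound for 15 min at room temperature. Cleavage of 2 uM Z-FR-AMC was then tracked by fluorescence.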
Cruzain inh noDet = qHTS Assay for Promiscuous and Specific Inhibitors of Cruzain (without detergent). 200,000 tested, 2.3% active. AID 1476, 2009. Potency, µM, for the others: max response, negative = inhibition, actives largely listed as inhibitors. purified cruzain, Z-FR-AMC fluorescence, no detergent;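 also: plate controls were enzyme without inhibitor for no effect and buffer without enzyme for full effect; nearly all actives have a fitted effect of over 40% in size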
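Purified cruzain at 1.5 nM, pre-incubated 15 min with compound at room temperature in 100 mM sodium acetate pH 5.5, 5 mM DTT, 0.00005% Triton X-100. Reaction started with 2 uM Z-FR-AMC; AMC fluorescence increase over 60 s gives rate.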
NS1 inh = qHTS Assay for Inhibitors of Influenza NS1 Protein Function; AID 2326, 2010; 270,000 tested, 0.4% active; Potency, µM (top dose mostly 46.1 µM), inactives show at the top dose activity, positive = more growth; calls by dose curve; also: actives are rising curves; nearly all actives have a fitted effect of over 50% in size
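A cell-based growth assay was used: compounds that relieve NS1-induced slow growth of budding yeast raise OD600. Assay medium was yeast nitrogen base with ammonium sulphate and -URA supplement, pH 6.0, with 2% galactose.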
An asterisk follows results filed as active; ? = inconclusive; · = no result given. Many of the other results were omitted from the sample, so hits are more common in it than they were. Unless noted, calls follow the shape of the dose curve; as a rule, active = well fitted curve in the direction sought with a large enough effect; inconclusive = small, poorly fitted or top-dose-only effect, or another doubt; inactive = no such curve, though single readings can be large; an effect the other way counts as inactive or inconclusive. Potency is read from the fitted curve at half-maximal effect.

SMILES	Cruzain inh Det	Cruzain inh noDet	NS1 inh
O=C1N(CN2CCN(c3cccc(Cl)c3)CC2)c2ccccc2C12OCCCO2	0%	-2%	14%
Cc1cccc(C2=NN(c3ccc(Br)cc3)[C@@H](C(=O)N3CCOC3=O)[C@@H]2c2ccc([N+](=O)[O-])cc2)c1	1%	6.3µM*	·
O=C(Nc1cc(Cl)cc(Cl)c1)c1ccc(F)c(S(=O)(=O)N2CCCC2)c1	-3%	25µM*	·
COc1ccccc1CC(NC(C)=O)C(=O)NC1CCN(S(=O)(=O)c2ccc(NC(C)=O)cc2)CC1 (stereo not given)	·	·	-1%
CC(C)Cn1c(N)c(C(=O)COC(=O)c2cc(-c3ccco3)nc3ccccc23)c(=O)n(C)c1=O	-10%	?	?
CC1(C)c2ssc(=S)c2-c2ccccc2N1C(=O)c1ccco1	-4%	?	7%
O=C(Nc1cccc(S(=O)(=O)Nc2ccccc2Cl)c1)c1ccc(N2CCCC2)c([N+](=O)[O-])c1	-1%	10µM*	2%
Cc1oc(C)c2c(=O)cc(-c3ccc4c(c3)OCO4)cc(OC(=O)c3cccc(Br)c3)c12	-3%	25µM*	·
CSCCC(NC(=O)c1ccc(Cl)cc1)C(=O)OCC(=O)Nc1cc(Cl)ccc1C#N (stereo not given)	25µM*	-29%	20%
O=C(Nc1nc(-c2ccc(S(=O)(=O)N3CCCCCC3)cc2)cs1)c1ccccc1	-3%	10µM*	13%
CCCOC(=O)Oc1ccc2c(=O)c(Oc3cc(C)cc(C)c3)coc2c1	-7%	-4%	-29%
Cn1c(=O)c2c(-c3ccccc3)n(CCCO)cc2n(C)c1=O	2%	-5%	·
CN1C[C@@H](CO)C=C2c3cccc4[nH]cc(c34)CC21 (stereo not given in full)	8%	40µM*	·
COc1ccc(OC)c(NC(=O)c2ccc(S(=O)(=O)N3CCOCC3)cc2)c1	·	·	-14%
COc1cc2c(cc1NS(=O)(=O)N1CCCC1)oc1ccccc12	-8%	14%	-3%
CCc1nnc(NC(=O)c2ccc(S(=O)(=O)N3CCCCCC3)cc2)s1	4%	13µM*	4%
CNS(=O)(=O)c1cccc(C(=O)OCc2csc(-c3ccccc3)n2)c1	-7%	-3%	7%
CCOC(=O)C(Cc1ccccc1)C(=O)NCc1cccnc1 (stereo not given)	·	·	10%
COc1ccc(C=Nc2cccc3c(=O)[nH][nH]c(=O)c23)c2ccccc12	-10%	32µM*	3%
CCOc1ccc(CN2C(=O)c3ccccc3Sc3ccc(C(=O)NC)cc32)cc1	-6%	?	·
Cn1nc(C(=O)Nc2nc(-c3ccc(F)cc3)cs2)ccc1=O	·	·	-4%
CCc1nnc(SCC(=O)NCCC2=CCCCC2)nc1CC	·	·	-9%
N#Cc1c(NC2CCCCC2)nc(-c2ccco2)c2c1CCCC2	16µM*	25µM*	9%
CCN(CC)CC#CC(OC)(c1ccccc1)c1ccccc1	·	·	-2%
CCC(C)c1ccc(NC(=O)C2CCN(c3ncccn3)CC2)cc1 (stereo not given)	-4%	17%	15%
SMILES	Cruzain inh Det	Cruzain inh noDet	NS1 inh
O=C(Nc1ccc2c(c1)CCC2)c1cc(S(=O)(=O)N2CCN(c3ccccc3)CC2)ccc1Cl	1%	4µM*	14%
NNc1nc(-c2ccccc2)cc(-c2ccccc2)n1	·	·	23%
Cc1nc(S/C(=C/c2ccc(-c3ccc(Cl)cc3)o2)C(=O)O)n[nH]1	-2%	13µM*	7%
CCCOC(=O)Cn1cnc2scc(-c3ccc(OC)cc3)c2c1=O	·	·	-17%
Cc1ccc(-c2nc3n(n2)C(c2ccccc2Cl)C=C(c2ccc(Cl)cc2)N3)cc1 (stereo not given)	-3%	-7%	·
Cc1ccc(-c2csc3nnc(SCC(=O)N4CCN(Cc5ccccc5)CC4)n23)cc1	-6%	20µM*	-11%
CC(C)n1nc(C(=O)Nc2nnc(SCc3c(Cl)cccc3Cl)s2)c2ccccc2c1=O	-1%	13µM*	5%
CCOC(=O)C1=C(CC)Nc2ccccc2N=C1NC(=O)Nc1ccc(Cl)c(Cl)c1	-5%	?	-223%
CCN1C(=O)c2ccccc2Sc2ccc(NC(=O)Nc3ccc(Br)c(C)c3)cc21	-2%	7.9µM*	·
CC1Cc2cc(/C(O)=C3/C(=O)C(=O)N(CCCn4ccnc4)C3c3ccc(F)cc3)ccc2O1 (stereo not given)	·	·	-11%
CC(C)CC(=O)NC1(C(F)(F)F)NC(=O)N(c2ccccc2)C1=O (stereo not given)	·	·	-2%
Cc1ccc(-c2nnn(CC(=O)N(c3cccc(F)c3)C(C(=O)NC3CCCC3)c3ccncc3)n2)o1 (stereo not given)	·	·	2%
CCOC(=O)c1c(C)[nH]c(C(=O)NNC(=O)c2ccc(C(C)(C)C)cc2)c1C	-5%	?	?
CCOc1ccc(CC(=O)NNC(=O)NC2CCCCC2)cc1	·	·	4%
COc1ccc(-n2nc(C(=O)Nc3cccc(C(F)(F)F)c3)c3c4ccccc4n(C)c3c2=O)cc1	-1%	-9%	·
O=C(COC(=O)c1cncc(Br)c1)Nc1nc(-c2ccc(F)cc2)cs1	·	·	2%
O=C(COC(=O)CCC1CCCC1)Nc1nc2c(F)c(F)c(F)cc2s1	-4%	10µM*	4%
CCS(=O)(=O)c1ccc(-c2csc(-c3ccc(Cl)cc3)n2)c(Cl)c1Cl	2%	?	6%
NS(=O)(=O)c1ccc(NS(=O)(=O)c2ccc(NC(=O)c3ccc(-c4ccccc4)cc3)cc2)cc1	-25%	13µM*	25%
O=C(COC(=O)c1cc(-c2cccs2)nc2ccccc12)NCc1ccco1	25µM*	3%	2%
Cc1ccc(C(=O)Oc2cc(-c3ccc4c(c3)OCO4)cc(=O)c3c(C)oc(C)c23)cc1	-6%	?	·
CSCC(C)N1CCC(Oc2cccc(C(=O)NCc3ccccn3)c2)CC1 (stereo not given)	·	·	-4%
Cc1ccc(-c2nnn(CC(=O)N(c3cccc(F)c3)C(C(=O)NC3CCCC3)c3ccco3)n2)o1 (stereo not given)	2%	6.3µM*	-3%
COCCN(CCOC)S(=O)(=O)c1ccc(C(=O)Nc2nc(C)c(C(C)=O)s2)cc1	-9%	21%	1%
Cc1cccc(OCCCn2c(CCNC(=O)C(C)C)nc3ccccc32)c1	-2%	16%	-13%
SMILES	Cruzain inh Det	Cruzain inh noDet	NS1 inh
COc1ccc(CC(=O)NCC(=O)N/N=C/c2sccc2C)cc1	·	·	3%
C=CCN(CC=C)S(=O)(=O)c1ccc(NC(=S)NC(=O)c2ccc(-c3ccccc3)cc2)cc1	1%	-8%	0%
COC(=O)c1c(NC(=O)CC2SC(N)=NC2=O)sc2c1CCCC2 (stereo not given)	-6%	-22%	18%
CC1CCCC(C)N1C(=O)CSc1nnc(CSc2ncccn2)n1C (stereo not given)	2%	-4%	-5%
COc1ccc(Nc2sc(C(=O)c3ccc(Cl)cc3)c(N)c2C(=O)Nc2ccccc2OC)cc1	0%	4µM*	0%
O=C(NC(=S)Nc1ccc(N2CCCCC2)c(Cl)c1)c1ccc2c(c1)OCCO2	-1%	25µM*	13%
CC(CCc1ccccc1)NC(=O)Cn1ncc2c3ccccc3n(Cc3ccc(F)cc3)c2c1=O (stereo not given)	-2%	-2%	·
COc1ccc(-c2n[nH]c3c2C(c2ccc(O)cc2)N(c2ccc(Br)cc2)C3=O)cc1 (stereo not given)	-1%	?	·
CCOc1ccc(S(=O)(=O)c2c(C(=O)c3ccc(C)c(C)c3)cnc3ccccc23)cc1	-3%	20µM*	·
